# Assay outcomes deposited in PubChem by National Center for Advancing Translational Sciences (NCATS).
# Compounds with a hit are over-represented: about 5.4% of the library has one in this group of screens.
# VP16 counter: inhibits Gal4-VP16 luciferase reporter, ROR gamma counter-screen | Drosophila S2 Gal4-VP16 UAS-luciferase, luminescence, 20 h | Potency, µM (doses to about 53.6 µM), inactives show at the top dose activity, negative = inhibition, hits mostly inhibitors | hit rate 3.5% among 310,000;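 further: Gal4-VP16 expression switched on by copper sulfate through the metallothionein promoter; potency means the concentration at half of the fitted maximal effect; on the % scale 0 is the no-effect control and ±100 the full control effect; nearly all actives have a fitted effect of over 50% in size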
# p53 reactivation: re-activators of mutant p53; H1299 p53-A138V BP100-luciferase reporter, luminescence, 24 h; Potency, µM (series often up to 92.2 µM), for the others: top-dose activity change, positive = activation, most hits filed as activators; hit rate 0.063% among 320,000; further: potency means the concentration at half of the fitted maximal effect; % of control where 0% means no effect; nearly all actives have a fitted effect of over 45% in size
#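 H1299 (p53-null), stable ts p53-A138V + BP100-Luc; 1000 cells/well, Opti-MEM/10% FBS; cpd 4 pt, 1:5; 24 h, 37 deg C, 5% CO2; detection reagent 10 min RT; luminescence.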
# Six1-Eya2 blk: blocks human Six1 binding to Eya2; AID 651725; AlphaScreen GST-Six1/His-Eya2 binding, biochemical; active compounds read low; activity change, % (concentration not given with the values); hit rate 0.56% among 360,000; Q15475+O00167; in the data active means activity change below about -65%; inconclusive means mostly about -30% to -63%; further: on the % scale 0 is the no-effect control and ±100 the full control effect
# Target sequence (O00167 whole entry, looked up): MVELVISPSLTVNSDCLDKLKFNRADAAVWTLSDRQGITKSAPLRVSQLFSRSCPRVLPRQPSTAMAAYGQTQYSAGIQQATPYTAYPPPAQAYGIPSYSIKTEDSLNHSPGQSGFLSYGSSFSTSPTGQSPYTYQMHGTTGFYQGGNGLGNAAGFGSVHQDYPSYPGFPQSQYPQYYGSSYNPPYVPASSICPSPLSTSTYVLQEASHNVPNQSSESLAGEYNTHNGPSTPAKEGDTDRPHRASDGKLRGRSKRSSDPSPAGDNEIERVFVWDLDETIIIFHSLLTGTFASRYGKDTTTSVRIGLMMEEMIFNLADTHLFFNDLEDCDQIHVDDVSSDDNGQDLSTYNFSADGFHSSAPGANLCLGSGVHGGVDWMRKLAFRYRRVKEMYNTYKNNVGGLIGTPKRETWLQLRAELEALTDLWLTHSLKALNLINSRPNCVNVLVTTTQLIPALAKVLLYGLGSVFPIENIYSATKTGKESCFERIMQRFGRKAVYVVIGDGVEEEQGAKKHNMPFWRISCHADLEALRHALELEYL
# Target sequence (Q15475 whole entry, looked up): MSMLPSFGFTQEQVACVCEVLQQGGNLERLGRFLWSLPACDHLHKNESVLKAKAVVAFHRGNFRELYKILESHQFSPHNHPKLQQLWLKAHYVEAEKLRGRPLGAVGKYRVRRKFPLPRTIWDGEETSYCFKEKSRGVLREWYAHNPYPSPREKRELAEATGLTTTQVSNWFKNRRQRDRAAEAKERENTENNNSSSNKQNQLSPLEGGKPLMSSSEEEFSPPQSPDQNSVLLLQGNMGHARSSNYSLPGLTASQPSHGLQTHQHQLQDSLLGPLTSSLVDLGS
#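 GST-Six1 + His-Eya2 (5X stock: 250/500 nM); Tris pH 8.0, 300 mM NaCl, 0.05% BSA, 0.02% Tween 20; GSH donor/Ni acceptor beads; 1 h 37 °C dark; AlphaScreen readout.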
# RORgamma inh: blocks mouse ROR gamma transcriptional activity | Potency, µM (doses to about 53.6 µM), for the others: top-dose activity change, negative = inhibition, hits mostly inhibitors | hit rate 5.4% among 310,000 | Drosophila S2 Gal4-RORgamma UAS-luciferase reporter, 20 h | P51450; further: potency means the concentration at half of the fitted maximal effect; on the % scale 0 is the no-effect control and ±100 the full control effect; nearly all actives have a fitted effect of over 60% in size
#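 A Gal4/UAS one-hybrid system in insect cells: metallothionein-promoter Gal4–ROR gamma fusion plus Photinus luciferase reporter. Copper sulfate 700 uM final, 20 hr ambient incubation, luminescent detection after 10 min with reagent.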
# CtBP-E1A blk: CtBP/E1A binding inhibition; AlphaScreen GST-E1A/His-CtBP binding, 1536-well; active compounds read low; activity change, % (test concentration not listed); hit rate 0.49% among 340,000; in the data active means activity change below about -65%; inconclusive means mostly about -30% to -63%; further: on the % scale 0 is the no-effect control and ±100 the full control effect
#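 In 5 uL wells, 23 nL compound meets equimolar GST-E1A and His-CtBP (5X stock 125 nM each) for 2 h, 37 °C. Beads (5X, 50 ug/mL) then 1 h, 37 °C, dark.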
# * hit, by the source's call; ? = inconclusive; / = no result given; [ ] = another dose, or the depositor's remark. Unless noted, the call rests on the fitted dose curve; in most records, active means well fitted curve in the direction sought with a large enough effect; inconclusive means small, poorly fitted or top-dose-only effect, or another doubt; inactive means no such curve, though single readings can be large; an effect the other way counts as inactive or inconclusive.
SMILES,VP16 counter,p53 reactivation,Six1-Eya2 blk,RORgamma inh,CtBP-E1A blk
CCNCCNc1ccc([N+](=O)[O-])c2cccnc12,20µM*,-5%,-12,2.8µM*,-17
CCOc1cc(C)cc2oc(=O)c3c(c12)CCCC3,-1%,-1%,11,-2%,4
Clc1nc(Cl)nc(Cl)n1,-4%,/,/,0%,/
CCCCC(CC)COC(=O)c1ccc(C(=O)OCC(CC)CCCC)c(C(=O)OCC(CC)CCCC)c1 (stereo unspecified),-16%,/,/,1%,/
C=CCBr,7%,/,/,5%,/
O=C(c1ccc(N2CCN(CCO)CC2)nc1)N1CCOCC1,-1%,?,8,10%,-10
Cc1ccc(O)c(C(CCN(C(C)C)C(C)C)c2ccccc2)c1 (stereo unspecified),4%,/,/,-12%,/
CC(=O)OCC1=C[C@H]2[C@@H]3C(C)(C)[C@]3(OC(=O)Cc3ccccc3)C[C@@H](C)[C@]2(O)[C@@H]2C=C(C)C(=O)[C@@]2(O)C1,?,/,/,-25%,/
CC1CC2OC2/C=C\C=C/C(=O)Cc2c(Cl)c(O)cc(O)c2C(=O)O1 (stereo unspecified),10µM*,/,/,7.9µM*,/
O=C(CCCCCn1c(=S)[nH]c2ccccc2c1=O)N1CCC2(CC1)OCCO2,?,-17%,0,10µM*,3
O=C(CCN1CCOCC1)Nc1ccc(Br)cc1C(=O)c1ccccc1,-3%,/,-74*,-6%,-85*
CCC(=NCc1ccc(F)cc1)c1c(O)n(C)c(=O)n(C)c1=O,22µM*,-15%,-3,24%,0
Cc1cc([N+](=O)[O-])c2ccccc2[n+]1[O-],3.5µM*,-12%,1,?,/
Nc1ccccc1,1%,/,/,-2%,/
ClCc1ccccn1,-14%,/,/,-4%,/
C=C1C(=O)O[C@@H]2C[C@@H](C)[C@@H]3C4OC4C(=O)[C@@]3(C)[C@@H](O)[C@H]12 (stereo partly specified),4µM*,-15%,-10,2.8µM*,-9
O=[N+]([O-])/C=C/c1c(OCc2ccccc2)ccc2ccccc12,4.5µM*,7%,/,5.6µM*,/
[Cl-].[Cl-].[Hg+2],18µM*,/,/,?,/
CC(C)(C)c1ccc(O)c(N=Cc2c(O)ccc3ccccc23)c1,11µM*,/,-5,13µM*,-2
Nc1cccc2ccccc12,2%,/,/,-23%,/
CCCCCSc1cc(OC)c(CCN)cc1OC,?,-26%,?,7.1µM*,-29
C=C1C(=O)O[C@H]2[C@H]1[C@H](OC(=O)CC(=O)O[C@@H]1C[C@@H](C)[C@@H]3C=CC(=O)[C@@]3(C)[C@H]3OC(=O)C(=C)[C@H]13)C[C@@H](C)[C@H]1C=CC(=O)[C@]12C,7.1µM*,-15%,?,7.1µM*,-10
CNC(=O)COC(=O)c1ccc(-c2nc3ccccc3s2)s1,0.32µM*,6%,10,0.5µM*,7
CCCCC/C=C\C/C=C\C/C=C\C/C=C\CCCC(=O)NCCO,-1%,/,/,38%,/
COc1ccc(C=O)cc1OC,7%,/,/,0%,/
SMILES,VP16 counter,p53 reactivation,Six1-Eya2 blk,RORgamma inh,CtBP-E1A blk
O=C(O)c1cc([N+](=O)[O-])cc([N+](=O)[O-])c1O,1%,/,/,-7%,/
CCC(=Nc1ccc(OC)cc1OC)c1c(O)n(C2CCCCC2)c(=O)[nH]c1=O,6.3µM*,-4%,-13,?,-11
Cc1cccc(N2C(=O)NC(=O)/C(=C\C=C\c3ccco3)C2=O)c1,?,-12%,-1,-117%,0
Cc1nn(CCc2n[nH]c(=S)n2-c2cccc(Cl)c2)c(C)c1[N+](=O)[O-],-22%,-2%,0,?,4
CCCN1C[C@H](C)N([C@H](c2ccc(C(=O)N(CC)CC)cc2)c2cccc(OC)c2)C[C@H]1C,1%,/,/,7%,/
C=C1C(=O)OC2CC(C)C3C=CC(=O)C3(C)C(O)C12 (stereo unspecified),/,/,20,/,0
